# Laboratory results as given in ChEMBL document CHEMBL1961873, “Compounds: GSK PKIS; Assays: Nanosyn kinase panel” (2012).
# Molecular target: Tyrosine-protein kinase Fer (Homo sapiens) (UniProt P16591)
# Conditions: at 0.1 µM
# 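Also: reported figures are averaged percent inhibition of FER.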
# Tyrosine-protein kinase Fer (Homo sapiens), sequence (P16591 whole entry, looked up): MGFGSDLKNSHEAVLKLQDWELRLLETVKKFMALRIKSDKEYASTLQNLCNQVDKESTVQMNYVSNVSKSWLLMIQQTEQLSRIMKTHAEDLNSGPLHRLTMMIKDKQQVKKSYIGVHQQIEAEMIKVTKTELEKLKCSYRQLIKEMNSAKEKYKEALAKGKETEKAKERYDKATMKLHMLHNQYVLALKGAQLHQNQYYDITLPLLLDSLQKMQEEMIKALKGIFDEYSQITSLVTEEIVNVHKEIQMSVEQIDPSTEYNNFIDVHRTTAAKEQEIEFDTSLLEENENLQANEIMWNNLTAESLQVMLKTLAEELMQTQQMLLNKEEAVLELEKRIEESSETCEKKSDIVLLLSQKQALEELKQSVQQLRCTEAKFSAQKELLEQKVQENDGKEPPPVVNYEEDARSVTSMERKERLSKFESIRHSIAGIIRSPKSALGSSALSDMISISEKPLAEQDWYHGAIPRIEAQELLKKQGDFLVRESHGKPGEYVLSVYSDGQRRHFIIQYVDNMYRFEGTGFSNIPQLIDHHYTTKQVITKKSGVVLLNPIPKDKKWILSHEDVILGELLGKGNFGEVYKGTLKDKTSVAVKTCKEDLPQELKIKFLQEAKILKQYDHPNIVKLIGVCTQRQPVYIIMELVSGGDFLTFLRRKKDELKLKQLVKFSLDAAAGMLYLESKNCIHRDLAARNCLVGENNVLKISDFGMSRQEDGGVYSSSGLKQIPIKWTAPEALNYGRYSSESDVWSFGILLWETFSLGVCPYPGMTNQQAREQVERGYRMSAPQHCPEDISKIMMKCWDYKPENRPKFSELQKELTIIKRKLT
row,Compound,inhibition
1,CN(C)C(=O)O[C@@H]1CN[C@@H](C#Cc2cc3ncnc(Nc4ccc(OCc5cccc(F)c5)c(Cl)c4)c3s2)C1,0.75%
2,N#Cc1c(NC(=O)c2ccccc2F)sc2c1CCCC2,-1.19%
3,Cc1ccc2c(-c3ccnc(Nc4ccc5c(c4)OCCO5)n3)c(-c3ccc(C(F)(F)F)cc3)nn2n1,0.5%
4,COc1cccc(-n2nc(C)c3c(N/N=C(\C)c4ccncc4)ncnc32)c1,1.02%
5,NS(=O)(=O)c1ccc(N/N=C2\C(=O)Nc3ccc(Cl)cc32)cc1,2.95%
6,CCOc1nccc2c1nc(-c1nonc1N)n2CC,5.59%
7,Cc1ccc(C(=O)NC2CC2)cc1-c1ccc2[nH]ncc2c1,-2.95%
8,c1ccc(Nc2ncc(-c3ccccc3)o2)cc1,3.09%
9,Cc1cc(Cl)cc2c1NC(=O)C2=NNc1ccc(S(N)(=O)=O)cc1,2.65%
10,O=C1Nc2ccccc2/C1=C/Nc1ccc2[nH]c(=O)[nH]c2c1,3.27%
11,Nc1nccc(-c2c(-c3ccc(F)cc3)ncn2CCCN2CCOCC2)n1,2.69%
12,[O-][S+]1CCN(Cc2ccc(-c3ccc4ncnc(Nc5ccc(OCc6ccccc6)c(Cl)c5)c4c3)o2)CC1,-2.55%
13,NS(=O)(=O)c1cccc(-c2cc3ccncc3cc2OCc2ccccc2)c1,3.7%
14,CCCN1CCCC(c2ccc(Nc3nc(Nc4cc(F)ccc4C(N)=O)c4cc[nH]c4n3)c(OC)c2)C1 (stereo unspecified),77.5%
15,OCc1ccc(-c2nc(-c3ccccn3)c(-c3ccc4c(c3)OCO4)[nH]2)cc1,2.2%
16,COc1ccc(-c2nn3ncccc3c2-c2ccnc(Nc3cccc(C(F)(F)F)c3)n2)cc1,0.8%
